Source: PubChem BioAssay (EPA / NIEHS)
Results filed as inconclusive are left out. The source made the active and inactive calls. How the source made its calls, unless noted: active means hit-call score of the fitted dose curve at least 0.9, where 1 is the maximum; inactive means score below 0.9.

What was measured:
[1] = molecular target: Retinoic acid receptor RXR-alpha (Homo sapiens) (UniProt P19793); assay: ATG_RXRa_TRANS: Attagene TRANS-FACTORIAL HepG2 Assay for human Retinoid X Receptor alpha (RXRa) (AID 2283012; active means hit-call score of the fitted dose curve at least 0.9, where 1 is the maximum)
Chain of Retinoic acid receptor RXR-alpha (Homo sapiens) (P19793 whole entry, looked up, the tested form may be a part): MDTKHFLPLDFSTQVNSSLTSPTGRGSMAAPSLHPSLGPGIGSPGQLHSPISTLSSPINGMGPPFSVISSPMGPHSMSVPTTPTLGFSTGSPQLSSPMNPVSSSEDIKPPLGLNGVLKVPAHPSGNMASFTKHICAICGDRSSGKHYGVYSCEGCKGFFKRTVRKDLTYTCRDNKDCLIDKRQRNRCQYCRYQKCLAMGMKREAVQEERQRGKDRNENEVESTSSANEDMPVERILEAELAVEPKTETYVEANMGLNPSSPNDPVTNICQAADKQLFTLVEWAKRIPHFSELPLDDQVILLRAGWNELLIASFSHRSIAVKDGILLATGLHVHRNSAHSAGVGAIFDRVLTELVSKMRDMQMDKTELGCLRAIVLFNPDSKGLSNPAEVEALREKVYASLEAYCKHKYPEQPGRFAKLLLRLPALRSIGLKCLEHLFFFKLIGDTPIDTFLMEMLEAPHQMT
Outline: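 HepG2 cells transiently transfected with multiplexed GAL4-UAS reporter units and chimeric NR-GAL4 fusions, dosed 24 h. Reporter mRNA measured by RT-PCR, FAM labelling, HpaI digestion and capillary electrophoresis; gain-of-signal fitted relative to DMSO baseline.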

[2] = read-out: Interleukin-1 alpha (IL1a), IL1A (gene 3552); assay: BSK_BE3C_IL1a: BioMAP Diversity Plus: BE3C Assay for Interleukin-1 alpha (IL1a) Biomarker Activity (AID 2283016); details: primary human bronchial epithelial cells; actives raise or lower the signal
Outline: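 Human primary bronchial epithelial cells (BE3C system) were dosed with compound and IL-1a measured by ELISA 24 h later. Activity was fitted bidirectionally against DMSO baseline; cytotoxicity was tracked in parallel cultures by SRB total-protein staining.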

[3] = read-out: Monocyte Chemoattractant Protein-1 (MCP1), CCL2 (gene 6347); assay: BSK_3C_MCP1: BioMAP Diversity Plus: 3C Assay for Monocyte Chemoattractant Protein-1 (MCP1) Biomarker Activity (AID 2283017); details: primary human endothelial cells (HUVEC); actives raise or lower the signal
Outline: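 ELISA read-out of MCP-1 from human umbilical vein endothelial cell cultures harvested 24 h post-dosing. Gain or loss of signal was fitted relative to DMSO.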

[4] = read-out: Human Leukocyte Antigen - DR isotype (HLADR), HLA-DRA (gene 3122); assay: BSK_3C_HLADR: BioMAP Diversity Plus: 3C Assay for Human Leukocyte Antigen - DR isotype (HLADR) Biomarker Activity (AID 2283019); details: primary human endothelial cells (HUVEC); actives raise or lower the signal
Outline: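 ELISA readout of surface HLA-DR on human umbilical vein endothelium, taken 24 h after chemical treatment. Gain- and loss-of-signal were both fitted relative to DMSO.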

[5] = read-out: Interleukin-8 (IL8), CXCL8 (gene 3576); assay: BSK_3C_IL8: BioMAP Diversity Plus: 3C Assay for Interleukin-8 (IL8) Biomarker Activity (AID 2283020); details: primary human endothelial cells (HUVEC); actives raise or lower the signal
Outline: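 Primary human umbilical vein endothelial cells (3C system) were exposed to test chemical for 24 h, then IL-8 was quantified by ELISA. Responses were fitted bidirectionally against DMSO vehicle as baseline.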

[6] = read-out: Monokine induced gamma interferon (MIG), CXCL9 (gene 4283); assay: BSK_3C_MIG: BioMAP Diversity Plus: 3C Assay for Monokine induced gamma interferon (MIG) Biomarker Activity (AID 2283021); details: primary human endothelial cells (HUVEC); actives raise or lower the signal;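 on AC50: MIG protein level measured by immunoassay in the treated endothelial cultures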
Outline: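 Primary human umbilical vein endothelial cells in the 3C system were exposed to chemical for 24 h, after which MIG was quantified by ELISA. Activity was fitted bidirectionally against DMSO as negative control and baseline.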

[7] = BSK_3C_SRB: Viability Assessment in the BioMAP Diversity Plus: 3C Assay (AID 2283023); details: primary human endothelial cells (HUVEC);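 further: fitted both ways against DMSO so a hit may be signal rise or drop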
Outline: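 Absorbance at 560 nm of sulforhodamine B-stained (0.1%) total protein served as a cytotoxicity readout in human umbilical vein endothelial cells, 24 h after chemical treatment. Signal was fitted bidirectionally relative to DMSO.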

[8] = read-out: Matrix Metallopeptidase 1 (MMP1), MMP1 (gene 4312); assay: BSK_BE3C_MMP1: BioMAP Diversity Plus: BE3C Assay for Matrix Metallopeptidase 1 (MMP1) Biomarker Activity (AID 2283024); details: primary human bronchial epithelial cells; actives raise or lower the signal
Outline: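 Primary human bronchial epithelial cells were dosed with test chemicals, and MMP1 levels were measured by ELISA 24 h later. Data were fitted bidirectionally against DMSO as the negative control and activity baseline.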

[9] = BSK_3C_Vis: BioMAP Diversity Plus: 3C Assay for Morphology Visualization (AID 2283025); details: primary human endothelial cells (HUVEC);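 further: fitted both ways so gain or loss versus DMSO counts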
Outline: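 Human umbilical vein endothelial cells in the 3C system were imaged by light microscopy 24 h after chemical dosing to record cell morphology. Activity was fitted bidirectionally against DMSO as negative control and baseline; the endpoint serves as a background control.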

[10] = read-out: Pselectin, SELP (gene 6403); assay: BSK_4H_Pselectin: BioMAP Diversity Plus: 4H Assay for Pselectin Biomarker Activity (AID 2283026); details: primary human endothelial cells (HUVEC); actives raise or lower the signal
Outline: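 Primary human umbilical vein endothelial cells were exposed to test chemical for 24 h, then cell-surface P-selectin was quantified by ELISA. Activity was fitted bidirectionally against DMSO as negative control and baseline.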

[11] = BSK_4H_SRB: Viability Assessment in the BioMAP Diversity Plus: 4H Assay (AID 2283027); details: primary human endothelial cells (HUVEC);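 further: cells exposed to compound for 24 h before staining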;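 on AC50: curves fitted both ways versus DMSO so AC50 may be loss or gain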
Outline: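 Human umbilical vein endothelial cells, 24 h after chemical dosing; total protein measured by 0.1% sulforhodamine B staining after 10% TCA fixation, read at 560 nm. Bidirectional fitting against DMSO.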

[12] = BSK_BE3C_SRB: Viability Assessment in the BioMAP Diversity Plus: BE3C Assay (AID 2283028); details: primary human bronchial epithelial cells;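 on AC50: fitted both ways so AC50 may mark signal gain or loss versus DMSO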
Outline: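 Cells (human bronchial epithelial, primary) are treated with chemicals, and after 24 h the parallel cultures are fixed in 10% TCA. These are then stained with 0.1% SRB and read at 560 nm. Gain or loss of signal is fitted relative to DMSO.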

[13] = read-out: Thrombomodulin, THBD (gene 7056); assay: BSK_3C_Thrombomodulin: BioMAP Diversity Plus: 3C Assay for Thrombomodulin Biomarker Activity (AID 2283029); details: primary human endothelial cells (HUVEC); actives raise or lower the signal
Outline: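 Primary human umbilical vein endothelial cells (3C system) were exposed to chemical for 24 h, then thrombomodulin levels were measured by ELISA. Activity was fitted bidirectionally against the DMSO negative control as baseline.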

[14] = read-out: Urokinase-type plasminogen activator receptor (uPAR), PLAUR (gene 5329); assay: BSK_4H_uPAR: BioMAP Diversity Plus: 4H Assay for Urokinase-type plasminogen activator receptor (uPAR) Biomarker Activity (AID 2283030); details: primary human endothelial cells (HUVEC); actives raise or lower the signal
Outline: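 Cell-surface uPAR ELISA signal, measured 24 h after dosing human umbilical vein endothelial cells, was analyzed with bidirectional fitting relative to DMSO. Parallel SRB staining of total protein tracked overt cytotoxicity.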

[15] = molecular target: human Retinoid X Receptor beta (RXRb), RXRB (gene 6257) (UniProt P28702); assay: ATG_RXRb_TRANS: Attagene TRANS-FACTORIAL HepG2 Assay for human Retinoid X Receptor beta (RXRb) (AID 2283013; active means hit-call score of the fitted dose curve at least 0.9, where 1 is the maximum)
Chain of human Retinoid X Receptor beta (RXRb), RXRB (gene 6257) (P28702 whole entry, looked up, the tested form may be a part): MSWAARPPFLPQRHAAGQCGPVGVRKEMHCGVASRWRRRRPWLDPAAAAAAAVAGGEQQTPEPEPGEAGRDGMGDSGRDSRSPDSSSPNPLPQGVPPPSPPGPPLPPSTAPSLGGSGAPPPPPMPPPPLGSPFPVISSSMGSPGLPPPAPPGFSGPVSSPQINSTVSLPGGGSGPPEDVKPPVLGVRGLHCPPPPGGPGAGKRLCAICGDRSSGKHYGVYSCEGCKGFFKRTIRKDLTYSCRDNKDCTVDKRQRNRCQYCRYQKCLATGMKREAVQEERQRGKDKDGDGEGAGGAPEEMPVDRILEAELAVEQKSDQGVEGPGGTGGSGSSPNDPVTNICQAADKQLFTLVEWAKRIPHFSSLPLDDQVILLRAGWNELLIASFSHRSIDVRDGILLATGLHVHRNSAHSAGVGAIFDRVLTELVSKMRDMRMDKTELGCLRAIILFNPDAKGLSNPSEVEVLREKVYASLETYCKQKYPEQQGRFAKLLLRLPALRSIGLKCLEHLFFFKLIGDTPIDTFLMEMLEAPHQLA
Outline: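 HepG2 cells transiently transfected with multiplexed reporter units driven by GAL4-UAS and exogenous chimeric NR-Gal4 proteins; treated 24 h. Reporter mRNA measured by RT-PCR, 6-FAM labelling and capillary electrophoresis; gain-of-signal fitted versus DMSO baseline.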

[16] = read-out: E-selectin (Homo sapiens) (UniProt P16581); assay: BSK_3C_Eselectin: BioMAP Diversity Plus: 3C Assay for Eselectin Biomarker Activity (AID 2283015); details: primary human endothelial cells (HUVEC); actives raise or lower the signal
Outline: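 ELISA read-out of E-selectin on endothelial monolayers after 24 h chemical treatment. Human umbilical vein primary cells served as the system, with DMSO defining baseline activity for bidirectional fitting.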

[17] = molecular target: human Vitamin D Receptor (VDR), VDR (gene 7421) (UniProt P11473); assay: ATG_VDR_TRANS: Attagene TRANS-FACTORIAL HepG2 Assay for human Vitamin D Receptor (VDR) (AID 2283022; active means hit-call score of the fitted dose curve at least 0.9, where 1 is the maximum)
Chain of human Vitamin D Receptor (VDR), VDR (gene 7421) (P11473 whole entry, looked up, the tested form may be a part): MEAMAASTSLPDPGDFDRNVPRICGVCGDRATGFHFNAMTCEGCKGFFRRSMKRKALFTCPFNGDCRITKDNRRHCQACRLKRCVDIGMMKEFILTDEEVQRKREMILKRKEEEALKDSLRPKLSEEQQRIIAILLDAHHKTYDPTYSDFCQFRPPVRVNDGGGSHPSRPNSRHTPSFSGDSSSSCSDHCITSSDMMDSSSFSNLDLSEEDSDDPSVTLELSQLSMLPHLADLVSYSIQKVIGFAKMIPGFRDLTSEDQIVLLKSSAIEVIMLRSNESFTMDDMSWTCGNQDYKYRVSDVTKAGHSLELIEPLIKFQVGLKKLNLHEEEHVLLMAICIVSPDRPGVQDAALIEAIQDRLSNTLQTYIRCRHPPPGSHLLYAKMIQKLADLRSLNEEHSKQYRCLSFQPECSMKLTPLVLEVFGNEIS
Outline: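 Steps: transfect HepG2 with GAL4-UAS-driven reporter constructs; dose compounds 24 h; isolate RNA, reverse-transcribe, PCR-amplify with 6-FAM-labelled primer extension and HpaI digestion; quantify fragments by capillary electrophoresis relative to DMSO.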

[18] = read-out: Monocyte Chemoattractant Protein-1 (MCP1), CCL2 (gene 6347); assay: BSK_4H_MCP1: BioMAP Diversity Plus: 4H Assay for Monocyte Chemoattractant Protein-1 (MCP1) Biomarker Activity (AID 2283018); details: primary human endothelial cells (HUVEC); actives raise or lower the signal
Outline: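 Human umbilical vein endothelial cells (4H system) dosed with chemical; MCP-1 measured by ELISA 24 h after dosing. Bidirectional curve fitting against DMSO negative control as baseline; parallel SRB total-protein staining tracks overt cytotoxicity.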

[19] = molecular target: human RAR-related Orphan Receptor gamma (RORg), RORC (gene 6097) (UniProt P51449); assay: ATG_RORg_TRANS: Attagene TRANS-FACTORIAL HepG2 Assay for human RAR-related Orphan Receptor gamma (RORg) (AID 2283011; active means hit-call score of the fitted dose curve at least 0.9, where 1 is the maximum)
Chain of human RAR-related Orphan Receptor gamma (RORg), RORC (gene 6097) (P51449 whole entry, looked up, the tested form may be a part): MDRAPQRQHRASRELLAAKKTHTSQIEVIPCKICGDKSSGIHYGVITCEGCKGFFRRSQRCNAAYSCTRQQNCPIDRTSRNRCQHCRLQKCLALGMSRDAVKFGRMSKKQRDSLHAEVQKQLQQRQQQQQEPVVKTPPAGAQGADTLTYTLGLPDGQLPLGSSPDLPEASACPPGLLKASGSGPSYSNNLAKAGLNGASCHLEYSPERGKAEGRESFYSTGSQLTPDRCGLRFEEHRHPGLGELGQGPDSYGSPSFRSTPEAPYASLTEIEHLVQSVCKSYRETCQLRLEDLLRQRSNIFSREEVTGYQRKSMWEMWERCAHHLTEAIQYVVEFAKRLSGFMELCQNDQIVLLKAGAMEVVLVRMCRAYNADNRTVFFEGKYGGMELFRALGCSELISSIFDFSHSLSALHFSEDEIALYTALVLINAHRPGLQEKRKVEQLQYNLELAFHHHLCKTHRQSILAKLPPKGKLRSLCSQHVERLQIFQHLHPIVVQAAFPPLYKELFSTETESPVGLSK
Outline: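 First, HepG2 liver cells were transfected with GAL4-UAS-driven reporter constructs and the RORg-Gal4 fusion. Next, they were treated with chemical for 24 h. Finally, reporter mRNA was quantified by RT-PCR and capillary electrophoresis, with upward activity fitted against DMSO.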

[20] = molecular target: human Thyroid Receptor alpha (THRa1), THRA (gene 7067) (UniProt P10827); assay: ATG_THRa1_TRANS: Attagene TRANS-FACTORIAL HepG2 Assay for human Thyroid Receptor alpha (THRa1) (AID 2283014; active means hit-call score of the fitted dose curve at least 0.9, where 1 is the maximum)
Chain of human Thyroid Receptor alpha (THRa1), THRA (gene 7067) (P10827 whole entry, looked up, the tested form may be a part): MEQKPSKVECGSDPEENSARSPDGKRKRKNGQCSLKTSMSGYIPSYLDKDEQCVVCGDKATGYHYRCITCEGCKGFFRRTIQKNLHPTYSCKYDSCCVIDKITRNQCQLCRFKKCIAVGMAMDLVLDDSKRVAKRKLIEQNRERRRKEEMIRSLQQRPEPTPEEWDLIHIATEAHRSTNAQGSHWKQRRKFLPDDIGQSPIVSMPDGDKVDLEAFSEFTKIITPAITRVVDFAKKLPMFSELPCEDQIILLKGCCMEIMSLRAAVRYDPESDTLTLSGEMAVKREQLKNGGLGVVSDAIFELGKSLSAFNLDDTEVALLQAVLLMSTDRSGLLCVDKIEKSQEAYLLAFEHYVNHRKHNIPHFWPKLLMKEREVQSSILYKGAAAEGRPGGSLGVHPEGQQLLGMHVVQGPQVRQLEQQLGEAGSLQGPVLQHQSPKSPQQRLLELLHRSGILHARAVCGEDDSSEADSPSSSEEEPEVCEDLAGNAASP
Outline: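 Reporter transcript induction, read by capillary electrophoresis of 6-FAM-labelled RT-PCR products, reflects activity of a transfected THRa1-Gal4 fusion in HepG2 liver cells. Cells were dosed for 24 h; activity was fitted in the positive direction against DMSO.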

Measured: AC50

Chain of E-selectin (Homo sapiens) (P16581 whole entry, looked up): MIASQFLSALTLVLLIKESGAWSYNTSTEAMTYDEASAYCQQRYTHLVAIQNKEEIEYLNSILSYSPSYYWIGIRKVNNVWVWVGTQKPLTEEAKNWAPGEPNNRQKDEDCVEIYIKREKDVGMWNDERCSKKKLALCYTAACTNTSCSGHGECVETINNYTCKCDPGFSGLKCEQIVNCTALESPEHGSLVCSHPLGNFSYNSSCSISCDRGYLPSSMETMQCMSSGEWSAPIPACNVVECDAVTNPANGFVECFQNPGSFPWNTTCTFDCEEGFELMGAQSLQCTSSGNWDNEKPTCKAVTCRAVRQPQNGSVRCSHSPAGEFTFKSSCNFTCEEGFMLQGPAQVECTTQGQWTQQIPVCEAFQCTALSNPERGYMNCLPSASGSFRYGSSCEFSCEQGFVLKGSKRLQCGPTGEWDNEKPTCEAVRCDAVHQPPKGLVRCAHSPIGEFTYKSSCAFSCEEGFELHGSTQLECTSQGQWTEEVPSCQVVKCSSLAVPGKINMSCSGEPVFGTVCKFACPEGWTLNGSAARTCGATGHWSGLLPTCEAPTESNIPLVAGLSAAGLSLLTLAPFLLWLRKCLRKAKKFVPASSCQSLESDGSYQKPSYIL

CN(C)C(=O)Nc1cccc(C(F)(F)F)c1
active: [9] 39 µM
not listed: [15] | [16] | [17] | [18] | [19] | [20]
inactive: all other assays above

CCCSP(=O)(OCC)SCCC
not listed: [18] | [19] | [20]
inactive: all other assays above

CNC(=O)Oc1cccc2c1OC(C)(C)O2
active: [4] 28.6 µM | [7] 20 µM | [10] 16.7 µM
not listed: [1] | [16] | [19] | [20]
inactive: all other assays above

CCCSP(=O)(OCC)Oc1ccc(Br)cc1Cl (stereo not drawn)
active: [18] 28.9 µM | [7] 22.6 µM | [10] 32.3 µM | [11] 22.8 µM | [12] 15.4 µM
not listed: [1] | [15] | [16] | [20]
inactive: all other assays above

CCOP(=S)(Oc1cnc(C(C)(C)C)nc1)OC(C)C (stereo not drawn)
active: [16] 31.2 µM | [3] 38 µM | [4] 31.3 µM | [5] 30.2 µM | [6] 34.2 µM | [7] 35.5 µM | [9] 39.8 µM | [10] 32 µM | [11] 34.1 µM
not listed: [18] | [19]
inactive: all other assays above

CCOP(=S)(OCC)OC(Cl)C(Cl)(Cl)Cl (stereo not drawn)
active: [16] 14.7 µM | [4] 12.2 µM | [7] 14.9 µM | [9] 39.8 µM | [10] 29.4 µM | [11] 12.4 µM
not listed: [17] | [18] | [19]
inactive: all other assays above

CCOP(=O)(SC(C)CC)N1CCSC1=O (stereo not drawn)
not listed: [1] | [15] | [18] | [19] | [20]
inactive: all other assays above
